# According to PubChem BioAssay (NCI):
# Where “and” joins values, the source holds several entries; their conditions need not be identical. Identical values can stand only once. This is part of a sample that, as a whole, favours compounds with a hit. Of some 83,000 tested, about 20% had one in any assay.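 Percent growth is the endpoint: 0 to 100 indicates growth inhibition (40 means 60% inhibition), 0 means no net growth, and negative values indicate cell death.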 Unmarked numbers belong to inactive results. Calls of active or inactive are those of the source. Rule for the calls: active = growth percent below 10; inactive = the rest.
# System: MDA-MB-468 breast
# Test: NCI-60 one-dose screen, 48 h (100 = growth as untreated, 0 = no growth, -100 = all killed)
smiles,measurement,setting,value
COc1cc(CN2CCC(N3CCCC3=O)c3ccccc32)cc(OC)c1OC (centres undefined),growth,10 µM unless noted,36.3%
COC(=O)c1ccc2c(c1)[n+](=O)c(C(C)=O)c(C(F)(F)F)n2[O-],growth,10 µM unless noted,-83.7% (active)
COc1cc(CC#N)c([N+](=O)[O-])cc1OC,growth,10 µM unless noted,100%
Cc1ccc(Cc2cnc(NC(=O)CN3C(=O)/C(=C\c4ccccc4)SC3=S)s2)cc1,growth,10 µM unless noted,105%
COc1cc(/C=C2\SC(=O)NC2=O)ccc1OCC(=O)Nc1ccc(C(=O)/C=C/c2cc3ccccc3nc2Cl)cc1,growth,10 µM unless noted,61.4%
Cc1ncc(C(=O)Nc2ccc(CN3CCN(C)CC3)c(C(F)(F)F)c2)cc1C#Cc1cnc(N)c2ncccc12,growth,10 µM unless noted,63.1%
C=C(C)[C@@H]1CC[C@]2(C)[C@H](C=CC3=C4C[C@@](C)(CO)CC[C@]4(C)CC[C@]32C)[C@@]1(C)CCCN,growth,10 µM unless noted,-62.1% (active)
Cc1[nH]nc2c1C(c1cnn(C)c1)C(C#N)=C(N)O2 (centres undefined),growth,10 µM unless noted,92.4%
O=C(O)c1ccccc1N=Cc1ccccc1,growth,10 µM unless noted,112%
CCOC(Cc1c(N)[nH]c(=S)[nH]c1=O)OCC,growth,10 µM unless noted,101%
OC(c1cccc(OCc2ccccc2)c1)c1nnc(-c2ccccc2)o1 (centres undefined),growth,10 µM unless noted,64.8%
O=C(Cc1ccccc1Nc1c(Cl)cccc1Cl)NN1C(=O)/C(=C/c2ccc(Br)cc2)SC1=S,growth,10 µM unless noted,97%
CCOC(=O)c1cccc(NC2=C(Cl)C(=O)c3nc(C)ccc3C2=O)c1,growth,10 µM unless noted,-33.4% (active)
Clc1ccc2c(NCCCN3CCN(c4nc(N5CCOCC5)nc5ccccc45)CC3)ccnc2c1,growth,10 µM unless noted,-74.3% (active)
COc1ccc(/C=C2\COc3ccc(O)cc3C2=O)cc1OC,growth,10 µM unless noted,103%
N#Cc1ccc(N2Cc3cc(Cl)ccc3OC3=C2C(=O)N(Cc2ccccc2)C3=O)cc1,growth,10 µM unless noted,-64.2% (active)
O=c1nc(-c2ccccc2)c2cc(-c3ccc(C(F)(F)F)nc3)ccc2[nH]1,growth,10 µM unless noted,104%
CN(C)CCOc1ccc(-c2nc3sccn3c2-c2ccnc(S(C)(=O)=O)n2)cc1,growth,10 µM unless noted,98.8%
CC1(C)C(=O)/C(=C\c2ccccn2)C[C@]2(C)[C@H]3CC[C@@H]4[C@@H](C(=O)/C=C/c5ccccn5)CC[C@@]4(C)[C@]3(C)CC[C@@H]12,growth,10 µM unless noted,-50.6% (active)
O=C(Nc1cccc(-n2ccc3c(NC(=O)c4ccccc4)nccc32)c1)c1ccc(Cl)c(Cl)c1,growth,10 µM unless noted,-94.1% (active)
Cc1ccc(C(=O)Nc2ccc(CN3CCN(C)CC3)c(C(F)(F)F)c2)cc1C#Cc1cnc(N)c2ccc(F)cc12,growth,10 µM unless noted,-79.2% (active)
C(=C\c1n(Cc2ccc3ccccc3c2)c(-c2ccccc2)c(-c2ccccc2)[n+]1Cc1ccc2ccccc2c1)/c1ccccc1,growth,10 µM unless noted,-70.8% (active)
Cc1ccc(C)n1/C=C/n1c(C)ccc1C,growth,10 µM unless noted,95.1%
C[C@@H]1CN(c2cnc(C(=O)Nc3cc(F)cc4cccnc34)cn2)C[C@H](C)N1,growth,10 µM unless noted,3.8% (active)
Cc1cc(CSc2ccc(Cl)cc2)ccc1N,growth,10 µM unless noted,102%
CCN(CC)c1ccc2cc(C(Nc3ccc(C)cc3)c3nnnn3C(C)(C)C)c(=O)oc2c1 (centres undefined),growth,10 µM unless noted,105%
CCCCN(CCCC)Cc1c(C)[nH]c2cc(OC)ccc2c1=O,growth,10 µM unless noted,113%
NC(=O)Nc1cc(-c2cccc(F)c2)sc1C(=O)N[C@H]1CCCNC1,growth,10 µM unless noted,-60.5% (active)
O=C1/C(=C/c2ccc(O)cc2)CSc2ccc(Cl)cc21,growth,10 µM unless noted,30.2%
CN1CCN(Cc2ccc(NC(=O)c3cncc(C#Cc4c(N)ncc5ccccc45)c3)cc2C(F)(F)F)CC1,growth,10 µM unless noted,-71.6% (active)
O=CNCCc1ccccc1,growth,10 µM unless noted,97.8%
CC1(C)CC[C@]2(C(=O)OC(=O)[C@]34CCC(C)(C)C[C@@H]3C3=CC[C@@H]5[C@@]6(C)CCC(=O)C(C)(C)[C@@H]6CC[C@@]5(C)[C@]3(C)CC4)CC[C@]3(C)C(=CC[C@@H]4[C@@]5(C)CCC(=O)C(C)(C)[C@@H]5CC[C@]43C)[C@H]2C1,growth,10 µM unless noted,61.5% [100 µM]
Nc1nc(=S)c2[nH]cnc2[nH]1,growth,10 µM unless noted,-13.1% (active)
COc1ccc(CNc2nc3ccccc3c3c(=O)c4ccccc4sc23)cc1OC,growth,10 µM unless noted,57.4%
O=C(O)c1sccc1O,growth,10 µM,76.3%
same,growth,100 µM,10.8%
O=c1ccn2c(n1)OC1CC2OC1COC(c1ccccc1)(c1ccccc1)c1ccccc1 (centres undefined),growth,10 µM,102%
same,growth,100 µM,56.9%
Cc1[nH]c(-c2nc3ccccc3[nH]2)c(C)c1C(=O)NC(C)C1CCCCC1 (centres undefined),growth,10 µM,59.8%
same,growth,100 µM,-87.1% (active)
CN(C)C(=O)c1ccc(SC(=S)NCc2ccccc2)cc1,growth,10 µM,93.9%
same,growth,100 µM,-27.4% (active)
COc1ccc(C(=O)/C=C/c2ccc(OCc3ccc(Cl)cc3)cc2)cc1OC,growth,10 µM,83.3%
same,growth,100 µM,27.8%
CS/C(=C\c1ccc(C(=O)c2ccc(C)cc2)n1C)S(C)=O (centres undefined),growth,10 µM,86.1%
same,growth,100 µM,30.8%
CC(=O)O[C@H]1C(=O)[C@@]2(C)[C@H]([C@H](OC(=O)c3ccccc3)[C@]3(O)C[C@H](OC(=O)[C@H](O)[C@@H](NC(=O)c4ccccc4)c4ccccc4)C(C)=C1C3(C)C)[C@]1(OC(C)=O)CO[C@@H]1C[C@@H]2O,growth,2.5 µM,-25.5% (active)
same,growth,5 µM,-21.9% (active)
same,growth,10 µM,-19.1% (active)
CN(C)CCNc1ncc(F)c(-c2cnc3cc(-c4cnn(C)c4)ccn23)n1,growth,0.005 µM,103%
same,growth,30 µM,84.5%
O=C(/C=C/c1cccc(Oc2ccc(Cl)cc2)c1)c1ccccc1,growth,10 µM,110%
same,growth,100 µM,-36.3% (active)
CC(=O)/C=C/c1ccc(N(CCO)Cc2ccc(C(C)(C)C)cc2)cc1,growth,10 µM,73.8%
same,growth,100 µM,-71% (active)
CC(=O)/C=C/c1ccc(OCc2ccc(C(C)(C)C)cc2)cc1,growth,10 µM,47.7%
same,growth,100 µM,-0.894% (active)
Cc1cc(=O)n2nnc3cc(Cl)c(Cl)cc3n12,growth,10 µM unless noted,67%
CC(C)(C)c1ccc([I+]c2ccc(C(C)(C)C)cc2)cc1,growth,10 µM unless noted,-26% (active)
CCOC(=O)CNN,growth,10 µM unless noted,95.7%
CC1(C)OB(c2ccc(Cn3cc(F)c(=O)[nH]c3=O)cc2)OC1(C)C,growth,10 µM,105%
same,growth,50 µM,13%
O=c1ccn(C2CC(O)C(COC(c3ccccc3)(c3ccccc3)c3ccccc3)O2)c(=O)[nH]1 (centres undefined),growth,10 µM,101%
same,growth,100 µM,41.5%
CCCCCCCCCCCCCCCc1ccc(Cl)c(O)c1Cl (tested in a mixture with another compound),growth,0.25 µM,8.94% (active)
same,growth,10 µM,103%
O=c1[nH]cc(F)c(=O)[nH]1,growth,10 µM,64.4%
same,growth,50 µM,58.6%
CCc1ccccc1-n1c(N)c(C#N)c(-c2ccc(OC)c(OC)c2)c(C#N)c1=O,growth,10 µM,107%
same,growth,100 µM,47.4%
CCCCNc1ccc(-c2ccc(NCCCC)cc2)cc1,growth,10 µM unless noted,29.9%
CC#C[C@]1(O)CC[C@H]2[C@@H]3CCC4=CC(=O)CCC4=C3[C@@H](c3ccc4c(c3)OCO4)C[C@@]21C,growth,10 µM,66.6%
same,growth,100 µM,-15.2% (active)
C=C1C(=O)C2CCN1CC2,growth,10 µM unless noted,101%
O=C1/C(=C/c2ccc(Cl)c(Cl)c2)CN(C(=O)C(Cl)Cl)C/C1=C\c1ccc(Cl)c(Cl)c1,growth,10 µM unless noted,-52.5% (active)
COc1ccc(Cl)cc1C(=O)NCCc1ccc(S(=O)(=O)NC(=O)NC2CCCCC2)cc1,growth,10 µM,103% and 118%
same,growth,100 µM,63.2%
N=C(N)c1ccc(-c2ccc(-c3ccc(Cl)cc3)o2)nc1,growth,10 µM unless noted,-88.7% (active)
O=C(O)c1c(Cl)c(Cl)c(Cl)c(Cl)c1-c1c2cc(I)c(=O)c(I)c-2oc2c(I)c(O)c(I)cc12,growth,10 µM,115% and 111% and 77.5%
same,growth,100 µM,-39.6% (active)
Cc1ccc(S(=O)(=O)N/N=C2\CC3CCC2C3)cc1 (centres undefined),growth,10 µM unless noted,110%
CC(=O)/C=C/c1ccc(OCc2ccc(Cl)cc2)cc1,growth,10 µM,109%
same,growth,100 µM,1.46% (active)
CNC(=O)c1cc(Oc2ccc(CC(=O)Nc3cc(C(C)(C)C)nn3C)cc2)ccn1,growth,1 µM,28.7%
same,growth,10 µM,2.05% (active)
same,growth,30 µM,19.7%
Cc1ccc(CNc2c3ccccc3nc3cc(NC(=O)CCN4CCCC4)ccc23)cc1,growth,10 µM unless noted,-29.3% (active)
CC(C)(C)c1cc(NC(=O)Cc2ccc(-c3cnc4cc(-c5cnn(CCN6CCOCC6)c5)ccc4n3)cc2)no1,growth,10 µM,22.2%
same,growth,30 µM,-1.53% (active)
COc1cccc2c1C(=O)c1c(O)c3c(c(O)c1C2=O)C[C@@](O)(C(=O)CO)C[C@@H]3OC1CC(N)C(O)C(C)O1 (some centres undefined),growth,0.0025 µM,95.2%
same,growth,2.5 µM,10.4%
O=S(=O)(NCC[C@@H]1C[C@H]1c1ccc2ccccc2c1)c1ccc(C(F)(F)F)cc1,growth,10 µM unless noted,72.3%
O=C(Nc1cccc(Br)c1)Oc1cccc2cccnc12,growth,10 µM,103%
same,growth,100 µM,-8.71% (active)
CC(=O)/C=C/c1ccc(N(C)Cc2ccc(C(C)(C)C)cc2)cc1,growth,10 µM,86%
same,growth,100 µM,-71.8% (active)
O=C(Nc1c(Cl)cccc1Cl)Oc1cccc2cccnc12,growth,10 µM,19.5%
same,growth,100 µM,-0.346% (active)
COc1ccc(C(=O)/C=C/c2ccc(OCc3cccc(C(F)(F)F)c3)c(OC)c2)cc1OC,growth,10 µM,68.9%
same,growth,100 µM,-2.26% (active)
COc1ccc(-c2cscc2N)cc1,growth,10 µM,96.4%
same,growth,100 µM,38.7%
CCN(Cc1ccccc1)c1ccc(/C=C2\COc3ccccc3C2=O)cc1,growth,10 µM,118%
same,growth,100 µM,7.2% (active)
